HPGD block: inhibitors of human 15-hydroxyprostaglandin dehydrogenase (HPGD); purified HPGD, NADH fluorescence kinetic, PGE2 substrate; Potency, µM, usual class: inhibitors; 4.3% of 150,000 active; AID 894
Target sequence (P15428 whole entry, looked up): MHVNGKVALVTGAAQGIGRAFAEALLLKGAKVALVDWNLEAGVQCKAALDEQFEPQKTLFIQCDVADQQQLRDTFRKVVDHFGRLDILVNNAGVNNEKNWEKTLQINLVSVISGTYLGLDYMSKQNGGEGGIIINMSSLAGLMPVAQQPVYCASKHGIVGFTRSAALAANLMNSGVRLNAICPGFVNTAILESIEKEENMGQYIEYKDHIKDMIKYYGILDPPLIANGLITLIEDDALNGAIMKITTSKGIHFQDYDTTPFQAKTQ
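NADH formation kinetics: reaction with 30 uM PGE2 and 1 mM NAD+ (final), 20 nM enzyme, Tris-HCl pH 8 with Tween 20, after 15 min compound preincubation at room temperature. Fluorescence change, last versus first of five reads.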
IMPase cell inh: cell-permeable inhibitors of inositol monophosphatase (IMPase) | P97697 | CHO-M1 cells, IP1 accumulation, HTRF TR-FRET ratio | inhibition (IP1 accumulation), % at 46.1 µM | 120,000 tested, under 10 active; active = well fitted curve in the direction sought with a large enough effect in the signal ratio, not every such curve was filed as active; inconclusive = small, poorly fitted or top-dose-only effect, or a change in a side signal; inactive = no such curve, though single readings can be large or run the other way; the % refers to the signal ratio;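 note: cells stimulated with carbachol in lithium chloride buffer; higher means more IMPase inhibition seen as more IP1 and lower FRET ratio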
Target sequence (P97697 whole entry, looked up): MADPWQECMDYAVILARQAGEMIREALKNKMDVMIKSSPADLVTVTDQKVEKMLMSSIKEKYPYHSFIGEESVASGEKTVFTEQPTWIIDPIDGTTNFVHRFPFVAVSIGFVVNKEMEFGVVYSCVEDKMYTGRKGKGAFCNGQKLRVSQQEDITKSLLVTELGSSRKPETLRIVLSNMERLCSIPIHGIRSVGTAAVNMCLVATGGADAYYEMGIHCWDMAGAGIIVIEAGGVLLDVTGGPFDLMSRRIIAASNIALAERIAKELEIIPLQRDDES
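Elevated IP1 in lysates lowers TR-FRET signal (665/620 ratio and 620 channel reported). Cells were CHO-M1, given carbachol (50 uM as added) plus 50mM LiCl, pH 7.4, 30 min, 37C; compounds titrated up to 46 uM; AC50 by Hill equation.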
IMPase Li cell: IMPase inhibition in cells with lithium potentiation. CHO-M1 cells, IP1 TR-FRET (IP-One), carbachol + lithium. Potency, µM (top dose mostly 59.4 µM), most hits filed as inhibitors. 0.35% of 210,000 active. AID 1457; active = well fitted inhibition curve with a large enough effect; inconclusive = small, poorly fitted or top-dose-only effect; inactive = no such curve, though single readings can be large or run the other way;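 note: IP1 builds up when IMPase is blocked and the TR-FRET signal falls; nearly all actives have a fitted effect of over 50% in size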
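Steps: plate 2000 CHO-M1 cells per well and culture 16–30 h; add compound and lithium; incubate 30 min, 37C; add d2-IP1 tracer and Eu cryptate anti-IP1 antibody in lysis buffer; read after 10 min at room temperature.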
ALDH1A1 block: inhibitors of human aldehyde dehydrogenase 1A1; P00352; Purified ALDH1A1, NADH fluorescence, propionaldehyde substrate; Potency, µM (highest dose often 75.3 µM), most hits filed as inhibitors; 7.3% of 220,000 active; AID 1030
PNC inhibitor: blocks assembly of the perinucleolar compartment; 3.1% of 140,000 active; PC3M PTB-GFP, PNC prevalence imaging, 16 h; active compounds read low; activity change (PNC), negative = inhibition, % at 10 µM; AID 2417;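 active = readout at or below -70, meaning at least 70% loss of cells showing the perinucleolar compartment, a nuclear body marking cancer cells; inconclusive = readout between -30 and a set limit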
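PC3M cells stably expressing PTB-GFP, 750–1000 cells/well, treated 16 h at 37 °C with compound (23 nl of library stock), in duplicate. After paraformaldehyde fixation and Hoechst stain, imaged at 20x; PNC prevalence scored by image analysis.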
Numbers stand for hits; – = inactive; ? = inconclusive; · = no result given; [ ] = another dose, or the depositor's remark. Only some compounds are listed: those with a hit (about 11% of all), similar ones and a draw of the others. Unless noted, calls come from the whole dose curve; as a rule, active = well fitted inhibition curve with a large enough effect (not every such curve was filed as active); inconclusive = small, poorly fitted or top-dose-only effect, or another doubt; inactive = no such curve, though single readings can be large or run the other way.

SMILES | HPGD block | IMPase cell inh | IMPase Li cell | ALDH1A1 block | PNC inhibitor
COc1ccc(NC(=O)N2CCCC3(CCN(C(C)=O)CC3)C2)cc1 | – | · | – | – | ·
COc1ccccc1CNC(=O)N/C=C/c1ccc(Cl)cc1 | · | · | – | 25µM | ·
Clc1ccc2[nH]cc(-c3nnnn3-c3ccc4ccccc4c3)c2c1 | – | – | – | 9.5µM | –
Nc1ccccc1Oc1c(F)c(F)c(Oc2ccccc2N)c(F)c1F | · | · | – | – | ·
COc1ccccc1/C=C/C(=O)OCC(=O)Nc1cc(C(F)(F)F)ccc1N1CCOCC1 | · | – | · | – | ?
Cc1cc2c(=O)n(Cc3ccco3)c(SCC(=O)c3ccc(Cl)s3)nc2s1 | 28µM | – | – | 16µM | ?
COc1cc(NC(=O)CSc2nc(-c3ccco3)cc(C(F)(F)F)n2)cc(OC)c1OC | · | – | · | · | ·
O=C(OC1CCOC1=O)c1ccc(S(=O)(=O)N2CCCCCC2)cc1 (configuration not stated) | 15.8µM | – | – | ? | –
COc1ccccc1N/C(=N/S(=O)(=O)c1ccc(C)cc1)c1ccc(Cl)cc1 | – | – | – | ? | –
Cc1ccc(-c2nc3ccccc3c(C(=O)NCc3cccs3)c2C)cc1 | – | – | – | 24µM | –
Cc1ccccc1C(=O)Nc1ccc(Br)c(C)n1 | – | – | – | ? | -106.9
CCn1c(SCC(=O)Nc2cccc(C)c2)nc2c(c1=O)SC(C)C2 (configuration not stated) | – | – | – | 20µM | –
Oc1cccc2ccc(/C=C/c3c(F)cccc3Cl)nc12 | · | · | – | – | ·
Cc1occc1C(=O)NC(C)CCc1ccccc1 (configuration not stated) | – | – | – | – | –
C=CCc1ccccc1OCC(=O)N/N=C/c1ccc(OC(C)=O)cc1OC(C)=O | – | · | – | – | –
COC(=O)c1sccc1NC(=O)CN(C)NS(=O)(=O)c1ccc(F)cc1 | – | – | – | 1µM | –
CCCN(CCC)C1CC(=O)N(Cc2ccccc2)C1=O (configuration not stated) | – | – | – | 11.2µM | –
CC(=O)Nc1ccc(S(=O)(=O)NC2(C(F)(F)F)C(=O)Nc3c2c(=O)n(C)c(=O)n3C)cc1 (configuration not stated) | 20µM | – | – | ? | ?
CC1(C)O[C@@H]2C[C@H]3[C@H]4C[C@H](F)C5=CC(=O)C=C[C@@]5(C)[C@@H]4[C@H](O)C[C@]3(C)[C@]2(C(=O)CO)O1 | – | – | – | – | ·
CC(=O)Nc1ccc(C2NC(C(=O)O)CCC2C)cc1 (configuration not stated) | · | · | · | –[13.5 µM] | ·
CN(c1ccc(OCC(=O)OCC(=O)Nc2ccccc2)cc1)S(=O)(=O)c1ccc(F)cc1 | – | · | – | – | ?
C(=C\c1ccccc1)/CSc1nnc(-c2cnccn2)n1Cc1ccco1 | – | – | – | 22µM | –
COc1ccc2cc(C(=O)N3CCOCC3)sc(=O)c2c1OC | 22.4µM | – | – | – | –
Cc1cc(C)n(CCc2nc3c4ccccc4n(CC#N)c(=O)n3n2)n1 | – | – | – | 11µM | –
CCOC(=O)CC(=O)CSc1nc2sc(C)cc2c(=O)n1Cc1ccco1 | 28µM | – | – | 0.56µM | –
SMILES | HPGD block | IMPase cell inh | IMPase Li cell | ALDH1A1 block | PNC inhibitor
C=CCNC(=S)NCCCCC1NC(=S)N(CC=C)C1=O (configuration not stated) | – | – | – | – | –
COC(=O)C1(C(=O)OC)C/C=C\C/C=C\c2ccccc2C1C[N+](=O)[O-] (configuration not stated) | – | · | – | – | ·
O=C(Nc1ccc(O)cc1)c1cc(S(=O)(=O)N2CCCC2)ccc1Cl | · | – | · | 4.5µM | –
CCn1c(C)nc2cc(C(=O)NNS(=O)(=O)c3c(F)cc(F)c(Cl)c3F)ccc21 | · | · | – | – | ·
CC(C)(C)NC(=O)CN(Cc1cccs1)C(=O)CN1C(=O)C(=O)c2ccccc21 | · | · | – | 0.028µM | ·
O=C(CSc1nnc(COc2cccc3ccccc23)o1)N1c2ccccc2CCc2ccccc21 | – | – | – | 22µM | –
O=[N+]([O-])c1cccc(-c2nc(Oc3ccc(Cl)cc3)c3ccccc3n2)c1 | 25µM | · | – | ? | ?
c1ccc(-c2cc3c(nn2)CCc2nonc2-3)cc1 | – | – | – | ? | -102
COc1ccc2c(c1)C(c1ccccc1C)CC(=O)O2 (configuration not stated) | ? | · | – | 32µM | ·
COc1ccc(C(=O)NNC2=CC(=O)CC(C)(C)C2)cc1 | – | · | – | – | –
CCOC(=O)c1cc(CC)sc1NC(=O)CSc1nc2ccccc2c(=O)n1Cc1ccco1 | – | · | – | – | ?
COCCN(CCOC)C(=O)c1cc2sc3ccccc3c2s1 | ? | – | – | ? | –
COC(=O)c1ccccc1OCCOCCOc1cccc2cccnc12 | – | · | – | ? | ?
O=C(NCc1ccco1)C(=O)NCC1OCCCN1S(=O)(=O)c1ccc(Cl)cc1 (configuration not stated) | · | · | – | ? | ·
Cc1cc(C(=O)CCl)c(C)n1Cc1ccco1 | · | · | – | 0.1µM | ·
CC(=O)N1CCC2(CCN(Cc3ccc(C#N)cc3)CC2)CC1 | – | · | – | – | ·
